Here are results for 40 sequences from the supplement of paper PMC10338343.

± gives the standard deviation.

The test system of the first assay is MILI (PIWIL2) piRISC loaded with L1MC piRNA (26 nt). Put plainly: pre-steady-state target cleavage rate (min^-1); guide: L1MC piRNA 5'p-UAACUAAAUACUAUGCAAGCUGUAGG; MIWI and MILI are mouse PIWI proteins and EfPiwi is from a freshwater sponge; tags in brackets are library labels; higher = faster piRNA-guided slicing of the target. The following applies: auxiliary factor: 500 nM mouse GTSF1. In short, it runs like this: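 The method was Cleave-'n-Seq, in which uncleaved targets from a transcribed, DNA-blocked target RNA library were sequenced after exposure to active affinity-purified piRISC carrying one synthetic guide, with or without GTSF1 partner protein. Reactions contained 0.1 nM library, 1 nM piRISC and, where present, 500 nM GTSF1 in HEPES–potassium acetate buffer at 33 °C for 0–8 or 0–960 min. Reads were normalised to depth and to weakly complementary targets, three trials were pooled, and k3 was capped at 0.0001 min^-1. The pre-steady-state cleavage rate came from a burst-and-steady-state fit.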
Regarding UCCUGGAUGAGCUUGGUAAGUAUUUAGUAA, the “pre-steady-state target cleavage rate” value was found to be 0.00762 ± 0.0042.

Regarding UCCUGGAACAGCAAGCAUAGUAUUUUCAAA, the “pre-steady-state target cleavage rate” value turned out to be 0.0642 ± 0.018.

For the sequence UCCUGGAUGUCGAUGCAAUAGUAUUUAGUUA, the “pre-steady-state target cleavage rate” value came to 0.00497 ± 0.0023.

Take UCCUGGAUGUCGUUGGAAAGUAUUUAGUUA: the “pre-steady-state target cleavage rate” value is under 0.0001.

Turning to UCCUGGAUGAGCUUGCAUGUAUUUAGUUA, the “pre-steady-state target cleavage rate” value came out at 0.0097 ± 0.004.

Consider UCCUGGAUGAGCUUGCAUAGUAUUAGUUA, for which the “pre-steady-state target cleavage rate” value is 0.0846 ± 0.015.

For the sequence UCCUGGAUGUCGAUGAAUAGUAUUUAGUUA, the “pre-steady-state target cleavage rate” value worked out at 0.00887 ± 0.0033.

Turning to UCCUGGAUCAGCUUGCUAAGUAUUUACAAA, the “pre-steady-state target cleavage rate” value turned out to be 0.0261 ± 0.0085.

Turning to UCCUGGAUGUGCUUGCAUAGUAAAUAGUAA, the “pre-steady-state target cleavage rate” value came out at 0.0121 ± 0.0056.

For the sequence UCCUGGUACAGCUUGCAUUGUAUUUACUUA, the “pre-steady-state target cleavage rate” value amounted to 0.05 ± 0.015.

Turning to UCCUGGAUGUCGUUCCAUAGUAUUUAGUUA, the “pre-steady-state target cleavage rate” value came to 0.00992 ± 0.0041.

As for UCCUGGAUCAGCUUGCAUAGAAUUAAGUUA, the “pre-steady-state target cleavage rate” value turned out to be 0.0383 ± 0.011.

As to UCCUGGUACAGCUUGCAUAGUUUUUACUUA, the “pre-steady-state target cleavage rate” value came out at 0.0154 ± 0.008.

UCCUGGAUGUGCUACCAUAGUAUUUAGUAA: the “pre-steady-state target cleavage rate” value is 0.0454 ± 0.011.

As for UCCUGGAUGUCGAAGCAUAGUAUUCAGUUA, the “pre-steady-state target cleavage rate” value worked out at 0.00908 ± 0.0042.

Take UCCUGGUAGAGCUUGCAUAGUAUUUACAAA: the “pre-steady-state target cleavage rate” value was determined as 0.015 ± 0.0066.

For UCCUGCUACAGCUUGCAUAGAAUUUACUUA, the “pre-steady-state target cleavage rate” value turned out to be 0.107 ± 0.031.

Turning to UCCUGGAUGUCCUUGCAUAGUAUUUUGAUA, the “pre-steady-state target cleavage rate” value amounted to 0.0211 ± 0.0077.

As to UCCUGGAACAGCUUGCUUAGUAUUUUCAAA, the “pre-steady-state target cleavage rate” value amounted to 0.0287 ± 0.011.

As for UCCUGGAUGUCGUUGCAUAGUUUUUAGUAA, the “pre-steady-state target cleavage rate” value was 0.00481 ± 0.004.

In the case of UCCUGGAUCAGCUUGCUAUGUAUUUAGAAA, the “pre-steady-state target cleavage rate” value turned out to be 0.00524 ± 0.0033.

With UCCUGGUACAGCUUGCAUAGUAAAUAGAAA, the “pre-steady-state target cleavage rate” value came out at 0.081 ± 0.025.

Consider UCCUGGUACACCUUGCAUAGUAUUUUGUUA, for which the “pre-steady-state target cleavage rate” value was determined as 0.201 ± 0.054.

As to UCCUCCUACAGCUUGCAUAGUAUUUAGUGA, the “pre-steady-state target cleavage rate” value worked out at 0.186 ± 0.034.

Take UCCUGGAUGUCCAUGCAUACUAUUUAGUUA: the “pre-steady-state target cleavage rate” value amounted to 0.0122 ± 0.0052.

As for UCCUGGAUGUCGUUGCAUAGUAUUUUGUUA, the “pre-steady-state target cleavage rate” value came to 0.194 ± 0.044.

As to UCCUGGAUGUCGUAGCAUAGUAUUUUGUUA, the “pre-steady-state target cleavage rate” value came out at 0.0314 ± 0.01.

Regarding UCCUGGAUGUGCUUGCAUAGCAUUUAGUUA, the “pre-steady-state target cleavage rate” value amounted to 0.0436 ± 0.012.

Take UCCUGGAACAGCUUGCUAUGUAUUUAGAAA: the “pre-steady-state target cleavage rate” value came out at 0.00873 ± 0.0046.

Regarding UCCUGGAUGUCCUUGCAUAGUAAUUUGUUA, the “pre-steady-state target cleavage rate” value came to 0.0222 ± 0.0085.

Take UCCUGGAUGUCCAACCAUAGUAUUUAGUUA: the “pre-steady-state target cleavage rate” value was 0.00412 ± 0.004.

Turning to UCCUGGAUGUCCUUGCAUAGUAUUAAGAUA, the “pre-steady-state target cleavage rate” value was 0.00928 ± 0.0043.

Consider UCCUGGAUGUCGUAGCAUAGUAUUUAGAUA, for which the “pre-steady-state target cleavage rate” value is 0.0132 ± 0.0048.

The same assay, now with this note: auxiliary factor: none (no GTSF1).
Take UCCUGGAUGUCGAACGAUAGUAUAUUAGUUA: the “pre-steady-state target cleavage rate” value was under 0.0001.

In the case of UCCUGGAUGUCGAACGUAUGAUAUUAGUUA, the “pre-steady-state target cleavage rate” value is under 0.0001.

For UCCUGGAUGUCGAACCAUAGUAUUGAGUUA, the “pre-steady-state target cleavage rate” value was under 0.0001.

As to UCCUGGAUGUCGAUGAUAGUAUUUAGUUA, the “pre-steady-state target cleavage rate” value is under 0.0001.

For UCCUGGAUGUCGAACGUAAGUAUUUUGUUA, the “pre-steady-state target cleavage rate” value was under 0.0001.

On to UCCUGGAUGUCGAACGUUAGGUAUUUAGUUA, for which the “pre-steady-state target cleavage rate” value was under 0.0001.

For the sequence UCCUGGAUGUCGAUGCAUACUAUUUAGAUA, the “pre-steady-state target cleavage rate” value was under 0.0001.
